According to PubChem BioAssay AID1490 (National Center for Advancing Translational Sciences (NCATS), 2009):
Several values for one entry are separate records, joined by “and”; a condition that tells them apart may be missing. Equal entries are not always repeated. The campaign covered roughly 310,000 compounds. About 11,000 (3.5%) were called active. Another 4% or so got no clear call; they are omitted. The sample holds actives, similar compounds and a random draw of the others, so the mix is not that of the screen. A number with no mark means an inactive call. Calls come from the whole dose curve; as a rule, active = well fitted inhibition curve with a large enough effect; inconclusive = small, poorly fitted or top-dose-only effect, or another doubt; inactive = no such curve, though single readings can be large or run the other way.

molecular target: 4'-phosphopantetheinyl transferase ffp (Bacillus subtilis) (UniProt Q9F4F7); assay: qHTS Assay for Inhibitors of Bacillus subtilis Sfp phosphopantetheinyl transferase (PPTase); conditions: Biochemical Sfp PPTase activity;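 note: the enzyme is Sfp with the accession as filed and its product quenches rhodamine fluorescence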;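 for largest response in the series, negative = inhibition: 0% = enzyme reaction without inhibitor and -100% = no enzyme wells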
How it was run: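 With Hepes-Na pH 7.6 buffer containing 10 mM MgCl2, Sfp (15 nM) modified BHQ-2-YbbR (12.5 uM) using rhodamine-CoA (5 uM). Two reads 30 minutes apart at 525/598 nm yielded each well's rate.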
Potency is the fitted concentration of half-maximal effect.

For `CCN(CC)CCCNC(=O)CCn1nc(-c2ccc(Cl)cc2)ccc1=O`, which largest response in the series, negative = inhibition is on record?
The largest response in the series, negative = inhibition was 13.6%.

How did the largest response in the series, negative = inhibition turn out when `CC(C)N(C(=O)c1ccc(-c2ccccc2F)cc1)C(C)C` was run?
Its largest response in the series, negative = inhibition is -2.72%.

With `O=C(Nc1cccc(F)c1)[C@@H]1CCCN1` as the compound, how does the largest response in the series, negative = inhibition read?
Its largest response in the series, negative = inhibition is 1.19%.

How did the largest response in the series, negative = inhibition turn out when `Cc1ccc(C(=O)Nc2cccc3ncccc23)cc1[N+](=O)[O-]` was run?
The largest response in the series, negative = inhibition was 9.98%.

Which Potency does the source give for `O=C(CSc1ccc(-c2ccco2)nn1)NCc1ccc2c(c1)OCO2` here?
Its Potency is 50.1 µM (active).

Which largest response in the series, negative = inhibition does the source give for `COC(OC)c1ccnc(SCc2ccccc2Cl)n1` here?
Its largest response in the series, negative = inhibition is -3.61%.

Which Potency does the source give for `COc1ccccc1CN1CCN(Cc2cc(OC)c(OC)cc2OC)CC1` here?
The Potency was 79.4 µM (active).

How did the Potency turn out when `C(=N\Nc1ccc2ccccc2n1)/c1ccc2c(c1)OCO2` was run?
The Potency was 50.1 µM (active).

For `c1ccc(-c2ccccc2OCCN2CCCCC2)cc1`, which largest response in the series, negative = inhibition is on record?
Its largest response in the series, negative = inhibition is -19%.

`CC(C)NC(=O)C(=O)N/N=C/c1ccco1` was tested. Which largest response in the series, negative = inhibition did it give?
Its largest response in the series, negative = inhibition is 13%.

Which largest response in the series, negative = inhibition does the source give for `COc1ccc(N(CC(=O)Nc2cccc3ccccc23)S(C)(=O)=O)c(OC)c1` here?
Its largest response in the series, negative = inhibition is 9.66%.

Which largest response in the series, negative = inhibition does the source give for `c1cnc(N2CCN(c3ccc4ccccc4n3)CC2)nc1` here?
Its largest response in the series, negative = inhibition is -3.4%.

How did the largest response in the series, negative = inhibition turn out when `Cc1ccc(S(=O)(=O)NCc2ccc(C(=O)NC3CCC(C)CC3)cc2)cc1` (stereo not given) was run?
The largest response in the series, negative = inhibition was 17%.

`Cc1ccnc(SCC(N)=O)n1` was tested. Which largest response in the series, negative = inhibition did it give?
Its largest response in the series, negative = inhibition is 7.56%.

`COCOc1cc(OC)ccc1C(=O)/C=C/c1ccc([N+](=O)[O-])cc1` was tested. Which largest response in the series, negative = inhibition did it give?
The largest response in the series, negative = inhibition was 0.0276%.

How did the largest response in the series, negative = inhibition turn out when `Cc1csc(NC(=O)Nc2ccccc2[N+](=O)[O-])n1` was run?
Its largest response in the series, negative = inhibition is -6.55%.

`O=C(CSc1ncn[nH]1)NCc1ccc2c(c1)OCO2` was tested. Which largest response in the series, negative = inhibition did it give?
The largest response in the series, negative = inhibition was 9.23%.

Which Potency does the source give for `Oc1cc2c(cc1O)CN(C(=S)NCCc1ccc(Cl)cc1)CCC2` here?
The Potency was 56.2 µM (active) and 44.7 µM (active).

For `CCCCn1c(-c2cccc(C)c2)nc2cc3[nH]c(=O)c(C(C)C)nc3cc21`, which largest response in the series, negative = inhibition is on record?
Its largest response in the series, negative = inhibition is -18.3%.

`Cc1cccc(C(=O)NNC(=O)c2cccc([N+](=O)[O-])c2)c1` was tested. Which largest response in the series, negative = inhibition did it give?
Its largest response in the series, negative = inhibition is 12.7%.

How did the largest response in the series, negative = inhibition turn out when `COc1cccc(OCc2nnc3n2N=C(c2ccccc2)C(CC(=O)O)S3)c1` (stereo not given) was run?
Its largest response in the series, negative = inhibition is 13.2%.

Which largest response in the series, negative = inhibition does the source give for `CSc1nnc2ccc(-c3ccc(C)cc3)nn12` here?
The largest response in the series, negative = inhibition was 4.27%.

For `Cn1nc(-c2ccccc2)c2cc([N+](=O)[O-])ccc21`, which largest response in the series, negative = inhibition is on record?
Its largest response in the series, negative = inhibition is 15.4%.

How did the largest response in the series, negative = inhibition turn out when `CCOCCCNC(=O)C1(O)c2cc(Br)ccc2NC(=O)N1c1ccc(C)c(C)c1` (stereo not given) was run?
Its largest response in the series, negative = inhibition is -2.61%.

Which Potency does the source give for `O=C(NC(Cc1c[nH]c2ccccc12)C(=O)O)/C(=C/c1ccco1)NC(=O)c1ccccc1` (stereo not given) here?
Its Potency is 44.7 µM (active).

`Cc1cc(C(=O)Nc2c(C)nn(Cc3ccccc3)c2C)on1` was tested. Which largest response in the series, negative = inhibition did it give?
Its largest response in the series, negative = inhibition is 18.5%.

Which largest response in the series, negative = inhibition does the source give for `Cn1c2ccccc2c(=O)c2c(O)cccc21` here?
The largest response in the series, negative = inhibition was 1.81%.

For `COc1ccc(N(C(=O)c2cccnc2)S(=O)(=O)c2ccc(OC)c(OC)c2)cc1`, which largest response in the series, negative = inhibition is on record?
Its largest response in the series, negative = inhibition is 3.04%.

`CCCc1nc2c(c(=O)c3ccccc3n2C)c(=O)n1-c1cc(C)cc(C)c1` was tested. Which largest response in the series, negative = inhibition did it give?
Its largest response in the series, negative = inhibition is -11.4%.

Which Potency does the source give for `CCc1c(C)sc(NC(=O)c2cccs2)c1C(N)=O` here?
The Potency was 14.1 µM (active).

With `S=C(Nc1cccc(Cl)c1)Nc1ccc2c(c1)OCCO2` as the compound, how does the largest response in the series, negative = inhibition read?
Its largest response in the series, negative = inhibition is -5.75%.

`COc1cc(C2C(C(=O)c3ccco3)=C(O)C(=O)N2c2cc(C)on2)ccc1OCc1ccccc1` (stereo not given) was tested. Which largest response in the series, negative = inhibition did it give?
Its largest response in the series, negative = inhibition is 0.107%.

With `COc1cc(/C=C/C(=O)O)cc(S(=O)(=O)Nc2ccccc2C(=O)NCCc2ccccc2)c1OC` as the compound, how does the largest response in the series, negative = inhibition read?
Its largest response in the series, negative = inhibition is 13.6%.

With `COc1cc(NC(=O)CN2C(=O)NC(C)(c3ccc(OC(F)F)cc3)C2=O)cc(OC)c1OC` (stereo not given) as the compound, how does the largest response in the series, negative = inhibition read?
Its largest response in the series, negative = inhibition is 17.8%.

Which largest response in the series, negative = inhibition does the source give for `CCc1ccc2[nH]c(=O)c(Cc3ccccc3)c(O)c2c1` here?
Its largest response in the series, negative = inhibition is 0.106%.

Which largest response in the series, negative = inhibition does the source give for `O=C(Nc1c2c(nn1-c1ccccc1)CS(=O)(=O)C2)C1CCCC1` here?
Its largest response in the series, negative = inhibition is 11.4%.

For `COc1ccc(CS(=O)/C(Cl)=C(/Cl)C(=O)Nc2ccc(OC)nc2)cc1` (stereo not given), which Potency is on record?
The Potency was 14.1 µM (active).

How did the largest response in the series, negative = inhibition turn out when `O=C(c1cccc(F)c1)N1CCN(c2ccc([N+](=O)[O-])c3cccnc23)CC1` was run?
Its largest response in the series, negative = inhibition is 1.54%.

How did the Potency turn out when `COc1cc(NC(=S)N2CCCC(C)C2)cc(OC)c1OC` (stereo not given) was run?
The Potency was 20 µM (active).

For `CCN(CC(=O)NCCCN1CCOCC1)S(=O)(=O)c1cc(Cl)ccc1Cl`, which largest response in the series, negative = inhibition is on record?
The largest response in the series, negative = inhibition was 9.56%.

How did the largest response in the series, negative = inhibition turn out when `N#CC1=C(N)Oc2n[nH]c(CSc3ccccc3)c2C12C(=O)Nc1ccccc12` (stereo not given) was run?
Its largest response in the series, negative = inhibition is 17.6%.

For `CC(C)(C)C(=O)OCc1nc(-c2ccc(O)c(O)c2)cs1`, which Potency is on record?
Its Potency is 56.2 µM (active).

For `O=C(NN1C(=O)C2C3C=CC(O3)C2C1=O)c1ccccc1` (stereo not given), which Potency is on record?
Its Potency is 44.7 µM (active).

`CCOc1cc(-c2noc(CCCC(=O)NC3CCCCC3)n2)ccc1OC` was tested. Which largest response in the series, negative = inhibition did it give?
Its largest response in the series, negative = inhibition is 13%.

With `CCCCOc1ccc(C(C)(O)CCN2CCOCC2)cc1` (stereo not given) as the compound, how does the largest response in the series, negative = inhibition read?
The largest response in the series, negative = inhibition was 6.22%.

With `CCOc1ccc2nc(Nc3nc4ccc(NC(C)=O)cc4s3)sc2c1` as the compound, how does the largest response in the series, negative = inhibition read?
The largest response in the series, negative = inhibition was -21.4%.

Which largest response in the series, negative = inhibition does the source give for `COc1ccc(-n2ncc3c2CC(C)(C)CC3NC(=O)CCc2c(C)nn(C)c2C)cc1` (stereo not given) here?
Its largest response in the series, negative = inhibition is 11.2%.

How did the largest response in the series, negative = inhibition turn out when `CC(C)=C1SC(N2CCN(c3cccc(C)c3)CC2)=NC1=O` was run?
Its largest response in the series, negative = inhibition is -3.03%.

`COc1ccc(N2CCN(S(=O)(=O)CCNC(=O)C34CC5CC(CC(C5)C3)C4)CC2)cc1` was tested. Which largest response in the series, negative = inhibition did it give?
The largest response in the series, negative = inhibition was 2.52%.

How did the largest response in the series, negative = inhibition turn out when `NS(=O)(=O)c1ccc(CCNC(=O)CNC(=O)Cc2ccccc2)cc1` was run?
Its largest response in the series, negative = inhibition is -3.07%.

With `COc1cccc(-c2coc3cc4oc(=O)c(CC(=O)O)c(C)c4cc23)c1` as the compound, how does the largest response in the series, negative = inhibition read?
The largest response in the series, negative = inhibition was 3.72%.

How did the largest response in the series, negative = inhibition turn out when `Cc1c(C(=O)N2CCCC2)c(S(=O)(=O)NCC(C)c2ccccc2)c(C)n1C` (stereo not given) was run?
Its largest response in the series, negative = inhibition is -2.67%.

`NC(=O)c1nsc(C(=O)N(CCCN2CCOCC2)C(C(=O)NC2CCCCC2)c2ccc(Cl)cc2)c1N` (stereo not given) was tested. Which largest response in the series, negative = inhibition did it give?
The largest response in the series, negative = inhibition was 15%.

`COCCn1nnnc1C(c1cc2ccc(OC)cc2[nH]c1=O)N1CCc2ccccc2C1` (stereo not given) was tested. Which Potency did it give?
The Potency was 12.6 µM (active).

For `COc1cccc(NC(=S)NCc2ccco2)c1`, which largest response in the series, negative = inhibition is on record?
Its largest response in the series, negative = inhibition is 16.1%.

With `CCOC(=O)[C@H]1[C@H]2COc3cc(OC)ccc3[C@@H]2N2C(=O)N(c3ccc(Br)cc3)C(=O)[C@@]12C` as the compound, how does the largest response in the series, negative = inhibition read?
Its largest response in the series, negative = inhibition is 5.98%.

With `NNC(=O)c1oc2nc(-c3ccccc3)cc(-c3ccco3)c2c1N` as the compound, how does the largest response in the series, negative = inhibition read?
Its largest response in the series, negative = inhibition is -13.3%.

For `CNC(=O)c1c(NC(NC(=O)c2ccco2)C(=O)c2ccc(Cl)cc2)sc2c1CCCC2` (stereo not given), which Potency is on record?
The Potency was 25.1 µM (active).

`COc1ccc(CNC(=O)c2nnn(CC(=O)Nc3cc(C)cc(C)c3)c2N)cc1` was tested. Which largest response in the series, negative = inhibition did it give?
The largest response in the series, negative = inhibition was -8.71%.

For `Cc1c(C(=O)N(C)CCc2cnn(C)c2)oc2c(F)cccc12`, which largest response in the series, negative = inhibition is on record?
The largest response in the series, negative = inhibition was 4.37%.
